From the supplement of paper PMC10646978
± gives the standard deviation.

Key:
Conditions in all cases: modulator concentration 10 µM
[1] = tested on: RAW-Dual (murine macrophage reporter line); experiment: NF-kB reporter (SEAP) activity fold change vs agonist alone; higher = enhanced NF-kB activity
Procedure, shortened: (§1)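 Compound reached 10 μM final in each well by pin transfer, onto RAW-Dual murine macrophage reporter cells seeded at 50 000 per well in 384-well plates. After 1 hour at 37 °C, the cells were stimulated overnight with a PRR agonist. SEAP in the supernatant was read with QUANTI-Blue at 620 nm absorbance for NF-κB, and Lucia luciferase was read with QUANTI-Luc luminescence for IRF. Each signal was turned into fold change against the mean agonist-only control on the same plate, and two replicate plates were averaged with propagated errors.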

[2] = tested on: RAW-Dual (murine macrophage reporter line); experiment: IRF reporter (Lucia luciferase) activity fold change vs agonist alone; higher = enhanced IRF activity
Procedure, shortened: as §1

[3] = tested on: RAW-Dual (murine macrophage reporter line); experiment: viability score (confluency relative to resting cells, overnight) (fraction); higher = more viable, active = viable (0.7 or more)
Procedure, shortened: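 A compound met the cutoff when both of two confluency masks exceeded 70% of resting cells. Those masks were made with IncuCyte software from IncuCyte images of RAW-Dual macrophages treated overnight at 10 μM final. This is the basis of the viability score, which is confluency relative to resting cells.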

[4] = agonist: CpG ODN 1826 0.5 ug/mL

| Structure (SMILES) | NF-kB reporter [1, 4] | NF-kB reporter ([1]; agonist: LPS 0.1 ug/mL) | NF-kB reporter ([1]; agonist: MPLA […]) | IRF reporter ([2]; agonist: 3'3'-cGAMP 10 ug/mL) | IRF reporter ([2]; agonist: LPS 0.1 ug/mL) | IRF reporter ([2]; agonist: MPLA […]) | viability score [3] |
| --- | --- | --- | --- | --- | --- | --- | --- |
| CCOCCOC(=O)C1=C(C)NC2=C(C(=O)CCC2)C1c1coc2ccc(C)cc2c1=O (configuration not stated) | 0.973 ± 0.083 | 0.961 ± 0.12 | 0.993 ± 0.12 | 1.01 ± 0.029 | 1.41 ± 0.14 | 1.18 ± 0.11 | 1.01 (active) |
| O=C(OCCN1CCCCC1)c1ccc(O)cc1 | 1.01 ± 0.081 | 1.06 ± 0.07 | 1.03 ± 0.04 | 1.08 ± 0.077 | 1.03 ± 0.047 | 1.07 ± 0.18 | 1 (active) |
| Nc1ccn([C@@H]2O[C@H](CO)[C@@H](O)[C@@H]2O)c(=O)n1 | 1.36 ± 0.27 | 1.38 ± 0.13 | 1.38 ± 0.19 | 0.687 ± 0.025 | 1.08 ± 0.16 | 1.14 ± 0.12 | 0.35 (inactive) |
| Cc1ccc(-n2c(=O)c3c4c(sc3n3c(S)nnc23)CCCC4)cc1 | 0.968 ± 0.063 | 1.07 ± 0.069 | 0.923 ± 0.1 | 0.959 ± 0.035 | 1.41 ± 0.21 | 1.15 ± 0.1 | 0.993 (active) |
| CN(c1ccccc1)c1nnc(C(C)(C)C)c(=O)[nH]1 | 1.05 ± 0.079 | 0.951 ± 0.076 | 1.01 ± 0.048 | 1.03 ± 0.039 | 0.908 ± 0.11 | 0.863 ± 0.24 | 0.994 (active) |
| N[C@@H]1CONC1=O | 0.988 ± 0.074 | 0.913 ± 0.14 | 0.959 ± 0.037 | 0.929 ± 0.092 | 1.05 ± 0.094 | 1.06 ± 0.082 | 1 (active) |
| CC1=CCCC(=O)C2CC(C)(C)C2CC1 (configuration not stated) | 0.95 ± 0.13 | 0.857 ± 0.11 | 0.89 ± 0.083 | 0.876 ± 0.031 | 1.05 ± 0.15 | 1.05 ± 0.3 | 1.05 (active) |
| CCOc1cccc2sc(=NC(=O)c3ccc(S(=O)(=O)N4CCOCC4)cc3)n(C)c12 | 0.991 ± 0.31 | 1.14 ± 0.16 | 0.989 ± 0.13 | 0.97 ± 0.025 | 1.06 ± 0.14 | 1.27 ± 0.15 | 0.995 (active) |
| CCn1c2ccccc2c2cc(CNCCc3ccccc3)ccc21 | 0.476 ± 0.041 | 0.534 ± 0.035 | 0.977 ± 0.068 | 0.438 ± 0.067 | 0.605 ± 0.043 | 2.43 ± 0.32 | 0.0405 (inactive) |
| O=C1CCC(N2C(=O)c3ccccc3C2=O)C(=O)N1 (configuration not stated) | 1.13 ± 0.088 | 1.03 ± 0.16 | 1.04 ± 0.12 | 1.11 ± 0.25 | 0.897 ± 0.054 | 0.863 ± 0.067 | 0.999 (active) |
| CCOC(=O)Nc1nc(C)c(C(C)=O)s1 | 0.763 ± 0.059 | 0.872 ± 0.046 | 1.12 ± 0.098 | 0.996 ± 0.058 | 1.35 ± 0.081 | 1.44 ± 0.14 | 1.02 (active) |
| O=c1c(CN2CCC(O)(c3ccc(Br)cc3)CC2)coc2ccccc12 | 0.712 ± 0.056 | 0.953 ± 0.059 | 1.07 ± 0.066 | 0.676 ± 0.032 | 1.07 ± 0.14 | 0.85 ± 0.12 | 1.01 (active) |
| Br.Cc1ccc(-c2csc(N3N=C(c4ccc(F)cc4)CC3c3ccc(C(C)C)cc3)n2)cc1C (configuration not stated) | 0.948 ± 0.083 | 1.01 ± 0.072 | 0.903 ± 0.088 | 0.824 ± 0.027 | 1.35 ± 0.14 | 1.13 ± 0.099 | 1 (active) |
| O=C(Nc1cc(C(F)(F)F)cc(C(F)(F)F)c1)c1c(F)cccc1F | 0.953 ± 0.099 | 1.07 ± 0.075 | 0.911 ± 0.069 | 0.987 ± 0.07 | 1.29 ± 0.14 | 1.07 ± 0.072 | 1.01 (active) |
| Cc1cc(CNC(=O)CCc2ccc(C(F)(F)F)cc2)c(C)o1 | 1.09 ± 0.061 | 1.01 ± 0.089 | 0.877 ± 0.038 | 1.2 ± 0.069 | 1.14 ± 0.068 | 1.25 ± 0.33 | 0.957 (active) |
| CCOC(=O)C1=C(C)N(c2ccc(OC)cc2)C(=O)C1=Cc1ccc(C(=O)O)cc1 | 0.751 ± 0.13 | 1.12 ± 0.087 | 0.984 ± 0.076 | 0.642 ± 0.022 | 1.32 ± 0.16 | 1.39 ± 0.15 | 0.997 (active) |
| CCN[C@H]1CN(CCCOC)S(=O)(=O)c2sc(S(N)(=O)=O)cc21 | 1.01 ± 0.12 | 1.04 ± 0.059 | 0.975 ± 0.05 | 1.03 ± 0.067 | 0.913 ± 0.042 | 1 ± 0.12 | 1 (active) |
| Oc1ccc(C=NCc2ccccc2)cc1 | 1.11 ± 0.12 | 1.08 ± 0.079 | 1.04 ± 0.038 | 0.921 ± 0.11 | 0.999 ± 0.05 | 1.06 ± 0.19 | 1 (active) |
| NS(=O)(=O)c1ccc2c(c1)C1C=CCC1C(C(=O)O)N2 (configuration not stated) | 0.586 ± 0.049 | 0.992 ± 0.15 | 1.01 ± 0.075 | 0.8 ± 0.043 | 0.931 ± 0.055 | 1.01 ± 0.089 | 0.997 (active) |
| O=C(CCC(=O)Nc1ccccc1)NN=Cc1ccc(Cl)cc1 | 1.01 ± 0.06 | 0.993 ± 0.062 | 1 ± 0.08 | 0.98 ± 0.036 | 1.48 ± 0.2 | 1.22 ± 0.13 | 1 (active) |
| Cl.Nc1ccn([C@@H]2O[C@H](CO)[C@@H](O)[C@@H]2O)c(=O)n1 | 1.61 ± 0.12 | 1.13 ± 0.068 | 1.06 ± 0.047 | 0.87 ± 0.13 | 1.03 ± 0.1 | 0.8 ± 0.079 | 0.579 (inactive) |
| Cc1cccc(C(=O)ON=C(c2ccncc2)c2ccc([N+](=O)[O-])cc2)c1 | 0.806 ± 0.07 | 0.838 ± 0.039 | 1.06 ± 0.099 | 1.03 ± 0.068 | 1.43 ± 0.083 | 1.61 ± 0.14 | 1 (active) |
| CNCC[C@@H](Oc1ccccc1C)c1ccccc1.Cl | 0.744 ± 0.079 | 0.996 ± 0.05 | 1.26 ± 0.085 | 1.02 ± 0.11 | 0.95 ± 0.041 | 0.792 ± 0.16 | 0.958 (active) |
| CCn1c(C=Nn2cnnc2)nc2ccccc21 | 0.929 ± 0.11 | 1.08 ± 0.072 | 0.943 ± 0.036 | 0.972 ± 0.23 | 0.903 ± 0.048 | 0.911 ± 0.068 | 0.995 (active) |
| CC(=O)N1CC(C(=O)Nc2cccc(Br)c2)C1 | 1.11 ± 0.063 | 1.05 ± 0.08 | 0.963 ± 0.031 | 0.932 ± 0.034 | 1.05 ± 0.062 | 0.971 ± 0.11 | 0.998 (active) |
| COc1ccc(N(CC(=O)N(C)Cc2ccccc2)S(C)(=O)=O)cc1OC | 1.08 ± 0.086 | 1.02 ± 0.083 | 1.05 ± 0.08 | 1.03 ± 0.026 | 1.45 ± 0.21 | 1.1 ± 0.18 | 1.01 (active) |
